# Values without a mark were called inactive.
# Columns and labels:
# Assay in all cases: log2 ratio of Biotin-Ahx-Ub-VS probe labelling (fragment/DMSO); higher = less target engagement (more negative = stronger competition), active = hit call of the paper (q ≤ 0.05, log2 ratio ≤ -1)
# Details in all cases: compound concentration: 200 uM; treatment time: 3 h
# USP19 = molecular target: T1, USP19 (UniProt O94966)
# T1 sequence (whole entry): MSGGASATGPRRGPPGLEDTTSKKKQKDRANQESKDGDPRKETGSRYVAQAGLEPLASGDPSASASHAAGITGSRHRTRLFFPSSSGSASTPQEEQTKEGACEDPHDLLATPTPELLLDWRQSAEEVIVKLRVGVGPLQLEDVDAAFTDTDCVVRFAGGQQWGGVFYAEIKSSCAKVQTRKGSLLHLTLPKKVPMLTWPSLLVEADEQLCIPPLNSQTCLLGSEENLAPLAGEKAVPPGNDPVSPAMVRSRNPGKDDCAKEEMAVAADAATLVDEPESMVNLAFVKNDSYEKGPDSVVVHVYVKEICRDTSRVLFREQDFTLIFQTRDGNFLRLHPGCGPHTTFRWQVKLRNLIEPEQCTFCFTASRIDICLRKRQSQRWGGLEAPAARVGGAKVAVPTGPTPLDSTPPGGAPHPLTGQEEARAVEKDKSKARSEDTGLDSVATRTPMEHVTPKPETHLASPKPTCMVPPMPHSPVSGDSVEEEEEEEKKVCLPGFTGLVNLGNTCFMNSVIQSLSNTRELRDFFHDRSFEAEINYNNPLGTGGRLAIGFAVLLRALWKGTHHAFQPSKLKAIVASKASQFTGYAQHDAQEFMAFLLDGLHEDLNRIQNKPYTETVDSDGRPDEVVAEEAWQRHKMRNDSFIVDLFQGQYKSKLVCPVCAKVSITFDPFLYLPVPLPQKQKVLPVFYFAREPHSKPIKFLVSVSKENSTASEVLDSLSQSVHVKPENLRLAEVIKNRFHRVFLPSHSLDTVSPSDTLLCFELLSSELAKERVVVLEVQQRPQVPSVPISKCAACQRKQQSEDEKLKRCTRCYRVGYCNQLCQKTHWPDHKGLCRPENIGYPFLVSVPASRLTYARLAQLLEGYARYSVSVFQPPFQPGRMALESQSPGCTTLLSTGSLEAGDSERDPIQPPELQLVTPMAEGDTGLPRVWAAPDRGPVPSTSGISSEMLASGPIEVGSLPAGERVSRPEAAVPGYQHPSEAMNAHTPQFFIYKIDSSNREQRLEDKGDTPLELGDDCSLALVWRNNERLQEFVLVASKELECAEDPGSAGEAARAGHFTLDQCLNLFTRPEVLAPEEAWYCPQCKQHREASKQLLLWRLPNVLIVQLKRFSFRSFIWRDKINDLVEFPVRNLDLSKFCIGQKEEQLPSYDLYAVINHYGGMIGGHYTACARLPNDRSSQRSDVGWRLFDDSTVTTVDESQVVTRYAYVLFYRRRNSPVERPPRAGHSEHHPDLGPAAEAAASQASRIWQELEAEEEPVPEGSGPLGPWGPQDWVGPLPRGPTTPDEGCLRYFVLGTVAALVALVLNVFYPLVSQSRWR
# In short: (§1)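 Each value is an average log2 ratio of fragment to vehicle, tested by unpaired t-test. The underlying Spectronaut label-free quantities were global-median-normalised, and only proteins with ≥2 unique peptides were included. Triplicate HEK293T lysate samples (495 µg) were exposed to fragment at 200 µM or vehicle for 3 h, then to Biotin-Ahx-Ub-VS at 0.5 µM final for 1 h, before NeutrAvidin enrichment of labelled DUBs, LysC and trypsin digestion, and diaPASEF LC-MS/MS.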
# USP24 = USP24 (UniProt Q9UPU5)
# In short: as §1
# USP25 = molecular target: T2, USP25 (UniProt Q9UHP3)
# T2 sequence (whole entry): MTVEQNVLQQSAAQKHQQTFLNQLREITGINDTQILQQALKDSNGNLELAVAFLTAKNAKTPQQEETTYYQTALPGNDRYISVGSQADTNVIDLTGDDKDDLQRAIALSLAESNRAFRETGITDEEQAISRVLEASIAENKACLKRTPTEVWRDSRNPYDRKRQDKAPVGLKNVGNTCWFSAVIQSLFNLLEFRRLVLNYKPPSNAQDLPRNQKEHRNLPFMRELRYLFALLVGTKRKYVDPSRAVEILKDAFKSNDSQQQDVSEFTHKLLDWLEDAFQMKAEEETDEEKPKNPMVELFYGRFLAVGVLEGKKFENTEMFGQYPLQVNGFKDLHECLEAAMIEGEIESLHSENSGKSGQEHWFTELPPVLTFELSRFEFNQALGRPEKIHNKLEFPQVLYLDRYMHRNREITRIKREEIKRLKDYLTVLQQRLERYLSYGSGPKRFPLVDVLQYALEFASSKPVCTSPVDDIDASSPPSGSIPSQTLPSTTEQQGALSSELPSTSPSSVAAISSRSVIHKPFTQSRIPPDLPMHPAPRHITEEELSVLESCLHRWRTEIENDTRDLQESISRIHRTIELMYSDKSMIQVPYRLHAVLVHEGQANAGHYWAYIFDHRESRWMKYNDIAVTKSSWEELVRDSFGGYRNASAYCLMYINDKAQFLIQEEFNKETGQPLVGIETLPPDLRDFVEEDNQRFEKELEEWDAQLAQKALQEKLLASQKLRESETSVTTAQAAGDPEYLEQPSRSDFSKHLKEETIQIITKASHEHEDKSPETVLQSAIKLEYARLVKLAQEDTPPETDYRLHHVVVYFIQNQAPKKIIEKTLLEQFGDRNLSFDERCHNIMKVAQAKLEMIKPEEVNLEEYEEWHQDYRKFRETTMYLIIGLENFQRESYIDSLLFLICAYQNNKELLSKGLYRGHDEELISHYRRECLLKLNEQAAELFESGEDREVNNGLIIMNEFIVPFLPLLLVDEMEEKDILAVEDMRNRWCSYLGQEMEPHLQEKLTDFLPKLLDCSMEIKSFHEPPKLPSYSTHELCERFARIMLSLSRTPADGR
# In short: as §1
# USP28 = molecular target: T3, USP28 (UniProt Q96RU2)
# T3 sequence (whole entry): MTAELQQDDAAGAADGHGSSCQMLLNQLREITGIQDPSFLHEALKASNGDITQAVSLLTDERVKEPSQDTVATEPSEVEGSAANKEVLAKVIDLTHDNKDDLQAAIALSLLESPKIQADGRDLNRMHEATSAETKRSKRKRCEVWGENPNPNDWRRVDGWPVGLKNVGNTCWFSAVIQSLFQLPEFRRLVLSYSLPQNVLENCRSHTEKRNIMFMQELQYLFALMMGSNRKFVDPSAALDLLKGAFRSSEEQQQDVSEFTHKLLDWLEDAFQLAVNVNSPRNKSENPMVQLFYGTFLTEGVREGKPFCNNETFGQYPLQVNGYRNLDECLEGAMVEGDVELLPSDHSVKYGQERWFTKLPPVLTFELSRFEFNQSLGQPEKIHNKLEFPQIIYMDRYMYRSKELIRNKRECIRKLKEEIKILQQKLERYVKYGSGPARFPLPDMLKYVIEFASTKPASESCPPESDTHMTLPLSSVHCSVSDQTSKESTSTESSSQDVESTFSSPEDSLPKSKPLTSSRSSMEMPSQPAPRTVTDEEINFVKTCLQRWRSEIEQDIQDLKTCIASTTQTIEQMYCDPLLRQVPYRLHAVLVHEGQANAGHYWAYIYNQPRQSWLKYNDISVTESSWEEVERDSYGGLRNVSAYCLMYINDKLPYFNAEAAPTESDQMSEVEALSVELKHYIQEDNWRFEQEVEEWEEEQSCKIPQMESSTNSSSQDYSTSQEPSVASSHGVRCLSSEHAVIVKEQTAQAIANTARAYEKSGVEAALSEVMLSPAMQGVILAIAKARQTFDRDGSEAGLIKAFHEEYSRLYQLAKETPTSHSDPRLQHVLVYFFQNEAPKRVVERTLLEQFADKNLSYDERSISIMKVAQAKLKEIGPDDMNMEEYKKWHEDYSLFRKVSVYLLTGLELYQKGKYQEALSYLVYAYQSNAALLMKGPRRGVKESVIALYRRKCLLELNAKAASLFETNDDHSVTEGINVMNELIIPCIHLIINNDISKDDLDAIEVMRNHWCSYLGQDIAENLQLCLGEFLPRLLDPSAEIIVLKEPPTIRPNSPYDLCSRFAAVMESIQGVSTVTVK
# In short: as §1
# USP24, sequence (Q9UPU5 whole entry): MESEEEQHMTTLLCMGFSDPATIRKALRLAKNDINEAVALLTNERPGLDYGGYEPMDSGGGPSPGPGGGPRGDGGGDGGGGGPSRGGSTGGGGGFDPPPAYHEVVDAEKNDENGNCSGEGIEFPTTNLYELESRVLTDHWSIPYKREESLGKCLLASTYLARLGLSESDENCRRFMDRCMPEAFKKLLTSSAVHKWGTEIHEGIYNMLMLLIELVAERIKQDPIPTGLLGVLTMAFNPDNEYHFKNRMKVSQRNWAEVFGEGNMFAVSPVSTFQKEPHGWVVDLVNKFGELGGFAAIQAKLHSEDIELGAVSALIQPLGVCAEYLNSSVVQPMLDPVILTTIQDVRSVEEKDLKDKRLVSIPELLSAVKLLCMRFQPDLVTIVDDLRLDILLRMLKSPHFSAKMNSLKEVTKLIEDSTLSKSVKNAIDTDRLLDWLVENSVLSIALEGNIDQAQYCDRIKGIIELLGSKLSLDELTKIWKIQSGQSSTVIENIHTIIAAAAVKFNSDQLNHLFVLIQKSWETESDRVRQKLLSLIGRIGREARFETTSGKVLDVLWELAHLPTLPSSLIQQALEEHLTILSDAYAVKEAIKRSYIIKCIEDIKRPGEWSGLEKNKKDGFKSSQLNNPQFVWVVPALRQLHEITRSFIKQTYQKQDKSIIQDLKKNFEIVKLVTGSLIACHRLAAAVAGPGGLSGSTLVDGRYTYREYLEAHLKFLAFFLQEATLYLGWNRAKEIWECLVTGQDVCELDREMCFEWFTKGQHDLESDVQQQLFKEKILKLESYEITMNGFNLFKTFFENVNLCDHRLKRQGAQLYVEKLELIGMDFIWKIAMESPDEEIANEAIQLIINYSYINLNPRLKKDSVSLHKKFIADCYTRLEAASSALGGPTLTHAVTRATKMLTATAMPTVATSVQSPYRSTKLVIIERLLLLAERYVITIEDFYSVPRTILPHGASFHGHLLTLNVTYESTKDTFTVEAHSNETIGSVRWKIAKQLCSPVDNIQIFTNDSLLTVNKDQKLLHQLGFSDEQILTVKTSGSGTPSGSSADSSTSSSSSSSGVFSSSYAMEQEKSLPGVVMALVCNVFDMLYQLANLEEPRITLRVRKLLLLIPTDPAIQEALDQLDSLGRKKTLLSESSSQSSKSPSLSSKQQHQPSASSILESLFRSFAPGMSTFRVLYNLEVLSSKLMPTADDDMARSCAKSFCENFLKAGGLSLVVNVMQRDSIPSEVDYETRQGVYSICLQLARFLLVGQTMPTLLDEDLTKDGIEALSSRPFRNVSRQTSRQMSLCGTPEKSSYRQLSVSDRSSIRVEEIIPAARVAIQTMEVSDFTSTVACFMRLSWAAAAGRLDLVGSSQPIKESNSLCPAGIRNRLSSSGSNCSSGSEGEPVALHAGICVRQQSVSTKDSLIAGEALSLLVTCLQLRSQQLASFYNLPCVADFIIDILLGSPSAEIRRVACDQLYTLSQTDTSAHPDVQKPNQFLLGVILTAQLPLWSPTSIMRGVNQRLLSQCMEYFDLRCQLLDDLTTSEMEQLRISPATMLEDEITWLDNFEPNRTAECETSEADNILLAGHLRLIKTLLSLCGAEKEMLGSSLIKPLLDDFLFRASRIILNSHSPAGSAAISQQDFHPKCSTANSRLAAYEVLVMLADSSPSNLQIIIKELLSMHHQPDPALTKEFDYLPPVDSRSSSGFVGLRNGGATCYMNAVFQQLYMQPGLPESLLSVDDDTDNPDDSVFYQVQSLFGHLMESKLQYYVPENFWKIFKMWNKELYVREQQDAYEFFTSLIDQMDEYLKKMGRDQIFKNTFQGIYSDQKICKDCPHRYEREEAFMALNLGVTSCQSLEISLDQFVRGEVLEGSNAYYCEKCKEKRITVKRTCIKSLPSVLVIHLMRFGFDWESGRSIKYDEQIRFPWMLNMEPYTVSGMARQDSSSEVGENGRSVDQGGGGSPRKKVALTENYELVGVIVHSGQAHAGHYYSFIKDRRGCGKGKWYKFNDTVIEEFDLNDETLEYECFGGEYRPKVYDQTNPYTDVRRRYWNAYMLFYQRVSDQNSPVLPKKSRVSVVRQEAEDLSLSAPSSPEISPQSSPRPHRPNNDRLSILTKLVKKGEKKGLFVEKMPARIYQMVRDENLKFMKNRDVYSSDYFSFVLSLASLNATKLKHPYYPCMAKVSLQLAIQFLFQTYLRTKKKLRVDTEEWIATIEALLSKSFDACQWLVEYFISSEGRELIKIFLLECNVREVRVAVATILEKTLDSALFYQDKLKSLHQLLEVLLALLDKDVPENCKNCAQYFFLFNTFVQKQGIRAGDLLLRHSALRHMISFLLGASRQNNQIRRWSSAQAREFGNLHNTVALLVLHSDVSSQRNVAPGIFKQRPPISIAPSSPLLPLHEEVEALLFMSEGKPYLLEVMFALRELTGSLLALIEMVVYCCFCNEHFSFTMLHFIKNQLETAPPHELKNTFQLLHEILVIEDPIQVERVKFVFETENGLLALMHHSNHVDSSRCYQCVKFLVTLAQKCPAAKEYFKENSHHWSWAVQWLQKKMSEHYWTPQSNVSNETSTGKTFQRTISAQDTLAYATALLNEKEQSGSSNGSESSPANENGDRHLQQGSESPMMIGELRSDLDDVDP
structure (smiles),measurement,setting,value
O=C(CCl)Nc1cc2c(cc1Cl)OCCCO2,log2 ratio of Biotin-Ahx-Ub-VS probe labelling,USP19,0.113
same,log2 ratio of Biotin-Ahx-Ub-VS probe labelling,USP24,0.00346
same,log2 ratio of Biotin-Ahx-Ub-VS probe labelling,USP25,-2.47 (active)
same,log2 ratio of Biotin-Ahx-Ub-VS probe labelling,USP28,-1.92 (active)

# — the supplement of paper PMC11732987, “Enantioselective OTUD7B fragment discovery through chemoproteomics screening and high-throughput optimisation” (Communications Chemistry, 2025)
